According to PubChem BioAssay (NCI):
The panel holds about 83,000 compounds, 20% with a hit somewhere; the sample as a whole holds those more often.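 Cell lines were cultured in 96-well plates, exposed to a single compound concentration, and assessed for percent growth 48 hours later.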 Unmarked numbers belong to inactive results. Active and inactive are the calls of the source. How the source made its calls: active means growth percent below 10; inactive means the rest.

Legend:
Assay in all cases: NCI-60 one-dose screen, 48 h (100 = growth as untreated, 0 = no growth, -100 = all killed)
Conditions in all cases: 10 µM unless noted
HCT-15 colon = test system: HCT-15 colon
HT29 colon = test system: HT29 colon
SNB-75 CNS = test system: SNB-75 CNS
SNB-19 CNS = test system: SNB-19 CNS
PC-3 prostate = test system: PC-3 prostate
SK-MEL-5 melanoma = test system: SK-MEL-5 melanoma
UACC-62 melanoma = test system: UACC-62 melanoma
LOX IMVI melanoma = test system: LOX IMVI melanoma
SK-MEL-28 melanoma = test system: SK-MEL-28 melanoma
SK-MEL-2 melanoma = test system: SK-MEL-2 melanoma
EKVX NSCLC = test system: EKVX NSCLC
SN12C renal = test system: SN12C renal
UO-31 renal = test system: UO-31 renal
TK-10 renal = test system: TK-10 renal
ACHN renal = test system: ACHN renal
CAKI-1 renal = test system: CAKI-1 renal
CCRF-CEM leukemia = test system: CCRF-CEM leukemia
MOLT-4 leukemia = test system: MOLT-4 leukemia
A498 renal = test system: A498 renal
U251 CNS = test system: U251 CNS

Row | SMILES | growth (HCT-15 colon) | growth (HT29 colon) | growth (SNB-75 CNS) [%] | growth (SNB-19 CNS) | growth (PC-3 prostate) | growth (SK-MEL-5 melanoma) | growth (UACC-62 melanoma) [%] | growth (LOX IMVI melanoma) | growth (SK-MEL-28 melanoma) | growth (SK-MEL-2 melanoma) [%] | growth (EKVX NSCLC) [%] | growth (SN12C renal) [%] | growth (UO-31 renal) | growth (TK-10 renal) | growth (ACHN renal) [%] | growth (CAKI-1 renal) [%] | growth (CCRF-CEM leukemia) | growth (MOLT-4 leukemia) | growth (A498 renal) [%] | growth (U251 CNS) [%]
1 | COc1cc2oc(-c3cccc(C(=O)Nc4ccc(Br)cc4)c3)cc(=O)c2c(OC)c1OC | 40.2% | 39.5% | 81.7 | 80.9% | 53.1% | 56.3% | 63.7 | -20.9% (active) | 35.7% | 71.2 | 60 | 50.9 | 55.7% | 62.5% | 72.5 | 20.6 | 41.9% | 49.5% | – | –
2 | CC[C@]12C=CCN3CC[C@@]4(c5cc(NC(=O)CCC(=O)O[C@H]6CC[C@H]7[C@@H]8CCC9=CC(=O)CC[C@@H]9[C@H]8CC[C@]67C)c(OC)cc5N(C)[C@H]4[C@@](O)(C(=O)OC)[C@@H]1OC(C)=O)[C@@H]32 | 62.2% | 62.8% | 68.6 | 85% | 53.6% | 43.8% | 64.1 | 84.7% | 91.7% | 81.9 | 73.4 | 81.5 | 53.6% | 97.4% | 87.2 | 67.8 | 62.7% | 40.3% | 71.6 | –
3 | CCOc1ccc(Nc2nc(-c3ccc4c(c3)NC(=O)CO4)cs2)cc1 | 51.3% | 62% | 56.8 | 81.4% | 24.6% | -11.2% (active) | 52.1 | 43.9% | 33.6% | 81.3 | 89 | 78.6 | 63.7% | 85.5% | 52.3 | 108 | 32.9% | 6.58% (active) | 103 | –
4 | N#Cc1cccc(-c2ccc3c(c2)NC(=O)/C3=C\c2ccc[nH]2)c1 | 14.3% | 53.7% | 58.2 | 91.2% | 70.2% | 36.6% | 42.7 | 66.1% | 83.5% | 81.2 | 25.2 | 87.6 | 65.6% | 32.3% | 57.8 | 51.8 | 69.7% | 68.2% | – | –
5 | O=C(CCN1CCCC1)Nc1ccc2c(Nc3ccc(Br)cc3)c3ccccc3nc2c1 | -73.9% (active) | 1.67% (active) | 37.3 | -0.557% (active) | 4.09% (active) | 31.7% | 77.8 | -92.4% (active) | -28.6% (active) | 97.1 | 59.5 | 30 | -96.8% (active) | -36.1% (active) | 29.4 | – | -15.6% (active) | -33.8% (active) | – | –
6 | O=C(O)c1ccc(NCc2cn(-c3ccc(C(F)(F)F)cc3)nc2-c2ccc(C(=O)O)cc2)cc1 | 101% | 108% | 91.8 | 101% | 108% | 103% | 101 | 99.4% | 112% | 112 | 98 | 103 | 84.2% | 106% | 109 | 95.8 | 106% | 109% | – | –
7 | COCCCN1CC(O)=C(c2nc(-c3ccc(C)cc3)cs2)C1=N | 110% | 128% | 154 | 98.6% | 94.3% | 103% | 103 | 102% | 159% | 113 | 97.3 | 92.9 | 80.6% | 138% | 111 | 96.1 | – | 86.4% | 93.3 | –
8 | COc1cc2c(cc1OC)C(=O)/C(=C/c1cc(C)c(O)c(C)c1)S2 | 18.7% | 83.2% | 24 | 38.7% | 38.4% | 21.3% | 43.3 | 44.2% | 65% | 42.6 | 40.8 | 50.4 | 54.8% | 66% | 45.3 | 43.9 | 17.1% | – | – | –
9 | CN(CCN(C)c1ccc(C(=N)N)cc1)c1ccc(C(=N)N)cc1 | 102% | 108% | 99.6 | 121% | 81.3% | 92% | 78.7 | 99.9% | 108% | 94.4 | 94.4 | 74.3 | 79.8% | 115% | 105 | 68.6 | -72% (active) | – | 71.4 | –
10 | NC(=NCc1ccccc1)C(N=Nc1ccccc1)C(=O)NCc1ccccc1 (stereo not drawn) | 49.1% | 18.3% | 96.9 | 63.4% | 62.7% | 103% | – | 42.7% | 106% | 107 | 82.5 | 58.6 | 68.3% | 69.6% | 92.1 | 54 | 76% | 61% | – | 26.7
11 | CN1CCC(=C(c2ccccc2)c2ccccc2)C(c2ccccc2)C1 (stereo not drawn) | 82.5% | 82.9% | 88 | 95.5% | 93.6% | 101% | – | 86% | 110% | 102 | 89 | 99.4 | 84.9% | 96.2% | 93.1 | 66.4 | 105% | 92.1% | – | 93.3
12 | COc1ccc(-c2nc3sccn3c2/C=C/C(=O)c2ccc3c(c2)OCO3)cc1 | 59.3% | 85% | 72.3 | 80.6% | 58.6% | 78.7% | – | 38.4% | 105% | 87.4 | 85.4 | 86.1 | 73.5% | 119% | 73.3 | – | 18.3% | 37.3% | 113 | 55.1
13 | CCNC(=O)Oc1ccc(/C(=C(\C)c2ccccc2)c2ccc(OCCN3CCCCC3)cc2)cc1 | 17% | -13.8% (active) | 84.7 | 79.4% | 49.7% | 62.5% | – | 57.3% | 47.2% | 82.8 | 82 | 65.2 | 41.2% | 83.3% | 84.2 | 38.5 | 72.7% | 51% | – | 48.6
14 | CNC(=O)c1cccc(Cn2nc(C)c(NC(=O)c3ccc(COc4ccc(C(F)(F)F)cc4C)cc3)c2C)n1 | 49.4% | 42% | 80.9 | 47.8% | 34.6% | -6.19% (active) | 63 | 55.2% | 70.5% | 50.5 | 37.5 | 59.8 | 50.8% | 56.2% | 54.9 | 46.4 | 60.2% | – | – | –
15 | COC(=O)C(CC=O)C(=O)C(=O)Nc1cccc(C(F)(F)F)c1 (stereo not drawn) | 108% | 99.1% | 92.8 | 102% | 95.7% | 99.9% | 89.7 | 85.9% | 120% | 109 | 92.1 | 92.2 | 86.6% | 102% | 105 | 97.7 | – | – | 83.4 | –
